Drawing on PubChem BioAssay AID493036 (Sanford-Burnham Center for Chemical Genomics, 2011), this text covers cell count and activation for 63 molecules.

The nature of test [1]: agonists of human NTR1, primary screen, imaging, U2OS cells, beta-arrestin-GFP, high content (AID 493036).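 For activation: 0% = DMSO without peptide and 100% = 100 nM NTR1 peptide.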 The conditions noted are these: NTR1-U2OS beta-arrestin-GFP spot imaging, agonist mode; measured here: cell count, cytotoxicity flag; at 20 µM.
Test [2] concerns the target Neurotensin receptor type 1 (Homo sapiens) (UniProt P30989). The description is as above. The note with it: NTR1-U2OS beta-arrestin-GFP spot imaging, agonist mode; at 20 µM; stronger effect = higher value.

Screen size: about 330,000 compounds; about 560 (0.17%) were called active. This is one part of a sample in which actives are shown more often than they occur.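 Rule for the calls: active = activation at or above 40% of the spot to cytoplasm intensity ratio, with at least 20 cells analyzed; inconclusive = wells under 20 cells, flagged as cytotoxic or low count; inactive = the rest.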

Sequence of Neurotensin receptor type 1 (Homo sapiens) (P30989 whole entry, looked up): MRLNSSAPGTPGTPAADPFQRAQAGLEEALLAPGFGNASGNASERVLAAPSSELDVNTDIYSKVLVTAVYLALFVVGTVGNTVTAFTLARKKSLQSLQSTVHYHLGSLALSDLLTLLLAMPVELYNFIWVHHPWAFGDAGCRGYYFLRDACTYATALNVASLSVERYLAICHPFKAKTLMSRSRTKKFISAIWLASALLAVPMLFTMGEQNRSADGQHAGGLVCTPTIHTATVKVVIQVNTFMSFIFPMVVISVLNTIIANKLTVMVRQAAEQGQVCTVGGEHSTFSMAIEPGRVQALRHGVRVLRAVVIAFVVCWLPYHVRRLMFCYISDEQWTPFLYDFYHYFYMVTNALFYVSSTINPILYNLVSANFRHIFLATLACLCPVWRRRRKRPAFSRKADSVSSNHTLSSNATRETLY

Consider `CCCCOc1ccc(N(CC(=O)NC(C)C)C(=O)CCC(=O)Nc2ccccn2)cc1`, for which the cell count in test [1] is 43 cells. Besides, the activation in test [2] is -1.4% (inactive).
Molecule `Cc1cccc(-c2nc(Nc3ccc(O)cc3)c3ccccc3n2)c1` returned a cell count in test [1] of 84 cells. The activation in test [2] is 60.9% (active).
Turning to `CC(C)c1ccc(OCC(O)Cn2cnc3ccccc32)cc1` (stereo unspecified), the cell count in test [1] was 46 cells. In addition, the activation in test [2] is 0.1% (inactive).
Turning to `COc1ccccc1CN(C)c1nnnn1-c1ccccc1`, the cell count in test [1] was determined as 50 cells. Further, the activation in test [2] is 1.1% (inactive).
The corresponding values for `CC1=CC=CN2C1=NC(=O)CC2(C)C(=O)N(CC(=O)NC1CCCC1)c1ccccc1C` (stereo unspecified) are 39 cells and 1% (inactive).
In the case of `C=CCOc1ccc(/C=C2/C(=O)ON=C2C)cc1OCC`, the cell count in test [1] turned out to be 89 cells. Also, the activation in test [2] is 2.1% (inactive).
For `CC(=O)N1C(C)c2ccccc2C(C)(C)CC12CCCCC2` (stereo unspecified), the cell count in test [1] came out at 51 cells. The activation in test [2] was 0.8% (inactive).
Turning to `CN1/C(=C\C(=O)c2oc3ccccc3c2N)C(C)(C)c2ccccc21`, the cell count in test [1] turned out to be 52 cells. The activation in test [2] was 45.5% (active).
In the case of `CSc1ccc(CNCCN2CCOCC2)cc1`, the cell count in test [1] was found to be 55 cells. For the same molecule, the activation in test [2] is -2.1% (inactive).
For `CCCNC(=O)COc1coc(CN2CCN(Cc3ccccc3)CC2)cc1=O` the same measures were 51 cells and 0.5% (inactive).
In the case of `O=c1oc2ccccc2cc1-c1cn(-c2ccccc2)c(=S)[nH]1`, the cell count in test [1] worked out at 47 cells. Further, the activation in test [2] was 6.1% (inactive).
The corresponding values for `CN1CCN(c2nc(Nc3ccc(O)cc3)nc3ccccc23)CC1` are 47 cells and 0.5% (inactive).
On to `COCC(C)OC(=O)c1c(N)n(CCCN2CCOCC2)c2nc3ccccc3nc12` (stereo unspecified), for which, in test [1], the cell count was 68 cells. Besides, in test [2], the activation was -1% (inactive).
Molecule `O=C(N/N=C/c1ccc(Cl)cc1)c1nc2ccc([N+](=O)[O-])cc2c(=O)[nH]1` returned a cell count in test [1] of 101 cells. Also, in test [2], the activation is -0.7% (inactive).
As for `Cn1c(-c2ccc(C(=O)c3ccccc3)s2)nc2ccccc21`, the cell count in test [1] turned out to be 111 cells. For the same molecule, in test [2], the activation was -1.6% (inactive).
In turn, `CN1/C(=C\C=C2\N=C(c3ccc(F)cc3)OC2=O)C(C)(C)c2ccccc21` came in with a cell count in test [1] of 59 cells. Moreover, in test [2], the activation is -1% (inactive).
`CCC1(CC)Cc2ccccc2-c2nc(CCl)[nH]c(=O)c21` showed a cell count in test [1] of 60 cells. In test [2], the activation is 61.8% (active).
Turning to `CC(C)(C)Nc1c(-c2cccs2)nc2ccccn12`, the cell count in test [1] amounted to 43 cells. The activation in test [2] was 1.2% (inactive).
The molecule `COc1ccc(S(=O)(=O)N2CCCCC2)cc1NC(=O)COc1ccccc1` had a cell count in test [1] of 55 cells. The activation in test [2] was 2.1% (inactive).
Turning to `CCC1(CC)C(=O)C2=C3C1[C@H](C(=O)OC)C=C(C(=O)OC)C[C@H]3[C@H]1C(=O)N(Cc3ccccc3)C(=O)[C@H]1[C@H]2C` (stereo partly specified), the cell count in test [1] is 56 cells. Also, the activation in test [2] was 4.6% (inactive).
The corresponding values for `O=C(Nc1nnc(S(=O)(=O)N2CCCCCC2)s1)c1cccc(Br)c1` are 53 cells and 5% (inactive).
Molecule `COc1cc(/C=C2/C(=O)ON=C2C)ccc1OCc1ccccc1F` came in with a cell count in test [1] of 36 cells. The activation in test [2] is 73.4% (active).
In test [1], `Cc1cc(C)cc(N(CC(=O)N2CC=C(c3ccccc3)CC2)S(=O)(=O)c2c(C)noc2C)c1` gave a cell count of 52 cells. Besides, the activation in test [2] was 3.3% (inactive).
The molecule `CCOC(=O)Cn1c(=O)n(Cc2ccc(OC)cc2)c(=O)c2cccnc21` displayed a cell count in test [1] of 62 cells. Moreover, the activation in test [2] is -0.6% (inactive).
In test [1], `CCCCNc1c(-c2cccc(Sc3ccc(OC)cc3)c2)nc2ccccn12` displayed a cell count of 60 cells. In test [2], the activation is 42.5% (active).
With `CN(C)CCNC(=O)C(C(=O)c1ccccc1)n1ccccc1=O` (stereo unspecified), the cell count in test [1] turned out to be 94 cells. Moreover, the activation in test [2] was -1.5% (inactive).
In test [1], `Cc1ccc(C(=O)N/N=C\c2cc(Br)c(Br)o2)cn1` had a cell count of 42 cells. The activation in test [2] is 3.4% (inactive).
As for `O=C1CCC(CCC(=O)N2CCCC(C(=O)c3ccc(Cl)cc3)C2)=NN1` (stereo unspecified), the cell count in test [1] was 70 cells. Further, the activation in test [2] was -0.5% (inactive).
As for `COC(=O)c1ccc(COC(=O)CNC(=O)c2cccc(OC)c2)o1`, the cell count in test [1] amounted to 57 cells. For the same molecule, the activation in test [2] is -0.3% (inactive).
Regarding `CCS(=O)(=O)n1nc(-c2ccccc2)nc1SCc1ccccc1`, the cell count in test [1] worked out at 92 cells. The activation in test [2] is 6.4% (inactive).
The corresponding values for `CCCCCOC(=O)C1=C(C)Nc2nnnn2C1c1ccc(OC)c(OC)c1OC` (stereo unspecified) are 85 cells and 0.9% (inactive).
`Cn1c(C(=O)O)ccc1S(=O)(=O)N(Cc1ccccc1)Cc1ccccc1` came in with a cell count in test [1] of 65 cells. The activation in test [2] was 0.5% (inactive).
For `Cc1nn(C)c(Oc2ccccc2)c1CCNS(=O)(=O)c1ccc(F)cc1` the same measures were 76 cells and -0.4% (inactive).
Regarding `NS(=O)(=O)c1ccc(CCNC(=O)c2ccc([N+](=O)[O-])cc2[N+](=O)[O-])cc1`, the cell count in test [1] was 46 cells. Moreover, the activation in test [2] was -0.2% (inactive).
For the molecule `O=C(CCC1CCN(C(=O)c2cccc(Cl)c2F)CC1)Nc1ccccc1`, the cell count in test [1] was found to be 63 cells. In addition, the activation in test [2] was 0.6% (inactive).
Turning to `CSc1ccc(C#N)cc1NC(=O)c1ccc(Cl)cc1`, the cell count in test [1] was 46 cells. Further, the activation in test [2] was 0.4% (inactive).
Regarding `CCCCNc1c(-c2ccc(OC)c(Sc3ccc(OC)cc3)c2)nc2ccc(Cl)cn12`, the cell count in test [1] amounted to 52 cells. In addition, in test [2], the activation was 3.2% (inactive).
For `CC(=O)N[C@H]1[C@H]([C@H](O)[C@H](O)CO)OC(C(=O)O)=C[C@@H]1O` the same measures were 69 cells and 1.8% (inactive).
In test [1], `O=C(N[C@@H](Cc1ccccc1)C(=O)OCc1ccccc1)c1nc[nH]c1C(=O)NC1CCNCC1` had a cell count of 66 cells. For the same molecule, the activation in test [2] was 4% (inactive).
For `COC(=O)C1=C(NC(=O)C(C)(C)C)CCS1` the same measures were 55 cells and -0.2% (inactive).
For `Cc1nnc(-c2ccc(Oc3ccc(C)c(C)c3)c([N+](=O)[O-])c2)o1` the same measures were 52 cells and -0.2% (inactive).
Turning to `O=C(/C(=C/c1cccc(Cl)c1)c1nc2ccccc2[nH]1)c1ccccc1`, the cell count in test [1] came to 59 cells. Moreover, in test [2], the activation was 40.5% (active).
Molecule `Cc1ccc(S(=O)(=O)N2CCOCC2)cc1C(=O)OC1CCCCC1=O` (stereo unspecified) returned a cell count in test [1] of 30 cells. The activation in test [2] was 0.7% (inactive).
For `CC(C)C(=O)Nc1ccc2c3c(cccc13)CC2`, the cell count in test [1] came out at 56 cells. For the same molecule, the activation in test [2] is 0.6% (inactive).
For `CC(=O)N1c2ccc(S(=O)(=O)N3CCC(C(=O)NC4CCCCC4C)CC3)cc2CC1C` (stereo unspecified) the same measures were 45 cells and 2.5% (inactive).
For `CC1(C)CC(=O)C=C(N2CCOCC2)C1` the same measures were 46 cells and 0.2% (inactive).
`CC1(C(=O)N/N=C/c2cc3c(cc2Br)OCO3)CC1(Br)Br` (stereo unspecified) registered a cell count in test [1] of 71 cells. Also, the activation in test [2] was 5.3% (inactive).
Turning to `Cc1c(NC(=O)CCC2CCCCC2)cc(C(=O)N2CCOCC2)cc1[N+](=O)[O-]`, the cell count in test [1] is 61 cells. The activation in test [2] was 1.4% (inactive).
Molecule `CCN(CC(=O)Nc1ccc(OC)cc1)C(=O)c1ccc(=O)n(Cc2ccccc2)n1` displayed a cell count in test [1] of 54 cells. Also, the activation in test [2] is -0.5% (inactive).
For the molecule `CC(=O)c1ccc(N2Cc3ccccc3C2)cc1`, the cell count in test [1] was 66 cells. Moreover, the activation in test [2] is 0.5% (inactive).
Take `Fc1ccccc1/C=C1\CCCC2=C1Nc1ncnn1C2c1ccccc1F` (stereo unspecified): the cell count in test [1] stood at 72 cells. Further, in test [2], the activation was 58.7% (active).
For the molecule `COCCNC(=S)N/N=C/c1c(C)[nH]c2ccccc12`, the cell count in test [1] stood at 45 cells. Moreover, the activation in test [2] is 1.2% (inactive).
For `COc1ccnc(Oc2ccccc2)n1` the same measures were 45 cells and 3% (inactive).
With `O=C(O)C1CCN(C(=O)OCc2ccccc2)CC1`, the cell count in test [1] was 88 cells. In addition, in test [2], the activation was -0.7% (inactive).
Consider `Cc1ccc(N2C(=O)C(NC(=O)c3c(F)cccc3F)(C(F)(F)F)C3=C2CC(C)(C)CC3=O)cc1` (stereo unspecified), for which the cell count in test [1] was found to be 69 cells. Besides, the activation in test [2] is 4% (inactive).
In test [1], `Cc1cc(Cl)ccc1OCc1nc(-c2ccncc2)no1` had a cell count of 20 cells. Besides, the activation in test [2] was 1.2% (inactive).
On to `CCCCN1C(=O)c2ccc(C(=O)Nc3ccc(S(=O)(=O)N(C)C)cc3)cc2C1=O`, for which the cell count in test [1] is 77 cells. Further, in test [2], the activation was 3.1% (inactive).
As to `O=C(O)c1cccc(NC(=O)c2cc(-c3cccc(Cl)c3)nc3ccccc23)c1`, in test [1], the cell count came to 44 cells. Also, the activation in test [2] is 1.2% (inactive).
For `O=C(N/N=C/c1ccc(OC(=O)c2ccccc2Cl)cc1)c1ccc(O)cc1` the same measures were 65 cells and 40.7% (active).
In test [1], `COc1cc(OC)cc(C(=O)NNC(=O)CCOc2ccccc2OC)c1` yielded a cell count of 73 cells. Also, the activation in test [2] is -0.7% (inactive).
The corresponding values for `CC(C)(C)OC(=O)CNC(=O)c1[nH]cnc1C(=O)N[C@@H](Cc1ccccc1)C(=O)OCc1ccccc1` are 87 cells and 15.2% (inactive).
In test [1], `COc1ccc(C)cc1S(=O)(=O)Nc1cc2c3c(c1)CCC(=O)N3CCC2` returned a cell count of 52 cells. Also, the activation in test [2] was -1.6% (inactive).
Turning to `CCCS(=O)(=O)N1CCC(C(=O)NCCc2ccc(OC)c(OC)c2)CC1`, the cell count in test [1] turned out to be 46 cells. Also, in test [2], the activation was -0.4% (inactive).
